Activity calls are given as the source filed them. Calls come from the whole dose curve; as a rule, active = well fitted curve in the direction sought with a large enough effect in the repeat runs; inconclusive = weak or mixed curves; inactive = flat fitted curve, though single readings scatter.
Assay: qHTS assay to test for compound auto fluorescence at 535 nm (green) in HepG2 cell free culture (AID 720686)
Details: Cell-free medium, green autofluorescence 485/535 nm; series mostly up to 91.3 µM; fluorescence, % of fluorescein control: at the top concentration
Excerpt: U.S. Tox21 Program National Center for Advancing Translational Sciences [NCATS] NIH Chemical Genomics Center [NCGC] U.S. Environmental Protection Agency [EPA] National Institutes of Environmental Health Sciences [NIEHS] National Toxicology Program [NTP] U.S. Food and Drug Administration [FDA] Tox21 Assay Overview: Compound auto fluorescence often interferes with screening of the compound library against various biological targets and signaling pathways. Some of these compounds may have fluorophoric properties. Such properties may interfere with the assay outputs resulting in false positives and/or negatives. To decrease such complications and ensure the compound activities are relevant in terms of biological response, the Tox21 10K compound library was screened for auto fluorescence. From the fluorophores used as reporter signals in our screening assays, the auto fluorescence equivalencies of compounds against three fluorophores have been evaluated: Triamterene, Fluorescein and Rose Bengal sodium for blue, green and red fluorescence, respectively. The fluorescence intensities were measured using Excitation/Emission wavelengths at 405/460nm, 485/535nm and 540/590nm for blue, green and red labels, respectively. This assay includes the green fluorescence data.
Tox21 Assay Protocol Summary: 5 uL of culture medium (MEM containing 10% FBS) per well was dispensed into black wall/clear bottom 1536-well plates using a Multidrop Combi Dispenser (ThermoFisher Scientific, Waltham, MA). After 23 nL compound or DMSO vehicle was transferred into assay plate by a pintool work station (Kalypsys, San Diego, CA), fluorescence intensities in the assay plates were measured by an Envision (PerkinElmer, Shelton, CT) plate reader using three labels for measuring blue, green and red fluorescence at […] 460, 535 and 590nm respectively.
% is set by controls: 0 for no effect and ±100 for the full control effect.

Compound	fluorescence, % of fluorescein control	Potency
CCc1oc2ccccc2c1C(=O)c1cc(Br)c(O)c(Br)c1	-0.17% [at 46 µM] (inactive)	–
C[C@@H](NCCCc1cccc(C(F)(F)F)c1)c1cccc2ccccc12	-0.0787% [at 46 µM] (inactive)	–
CCCCCCCCCCCCCCCS(=O)(=O)Oc1ccccc1	0.0316% [at 46 µM] (inactive)	–
N/C(=N\N=C\c1ccc(Cl)cc1)N/N=C/c1ccc(Cl)cc1	0.0891% [at 46 µM] (inactive)	–
O=C(c1ccc(F)cc1)C1CCN(CCn2c(=O)[nH]c3ccccc3c2=O)CC1	0.045% [at 46 µM] (inactive)	–
NNc1nc(-c2ccc(N)cc2)cs1	-0.159% (inactive)	–
COc1ccc(C(=O)/C(Br)=C\C(=O)O)cc1	–	inactive
CSc1ccc(C(=O)c2[nH]c(=O)[nH]c2C)cc1	-0.0314% [at 46 µM] (inactive)	–
CC(C)C(C)(C)C(C)(C)C(C)(C)S	0.104% (inactive)	–
Clc1ccc2n[nH]nc2c1	-0.0126% (inactive)	–
N#CSc1ccc(N)c([N+](=O)[O-])c1	-0.15% (inactive)	–
COc1c(C)c2c(c(O)c1C/C=C(\C)CCC(=O)O)C(=O)OC2	-0.0501% [at 18.6 µM] (inactive)	–
CCCC1O[C@@H]2C[C@H]3[C@@H]4CCC5=CC(=O)C=C[C@]5(C)[C@H]4[C@@H](O)C[C@]3(C)[C@]2(C(=O)CO)O1 (stereo not given in full)	–	inactive
C=C(C)C(=O)OCC(O)COc1ccc(C(C)(C)c2ccc(OCC(O)COC(=O)C(=C)C)cc2)cc1 (stereo not given)	-0.14% (inactive)	–
O=c1c(-c2ccccc2)c1-c1ccccc1	0.0004% [at 46 µM] (inactive)	–
Cc1cc(CCN2CCN(c3nsc4ccccc34)CC2)cc2c1NC(=O)CC2(C)C	-0.0755% (inactive)	–
Cc1[nH]nc2c1N=C(c1ccccc1Cl)c1cc([N+](=O)[O-])ccc1N2	-0.292% (inactive)	–
CNc1ccc(O)cc1	0.233% (inactive)	–
CSc1ccc2c(c1)C(N1CCN(C)CC1)Cc1ccccc1S2 (stereo not given)	0.1% [at 46 µM] (inactive)	–
CC(C)(C)c1ccc(C(=O)O)cc1	-0.021% (inactive)	–

Compound	fluorescence, % of fluorescein control	Potency
CCCCCCCCCCCCCCCCCC[N+](C)(C)Cc1ccccc1	-0.0507% (inactive)	–
CCCCCOC(=O)CCCC	-0.0148% (inactive)	–
Cc1nc(-c2ccc3c(c2)CCN(CCC2CCC(NC(=O)/C=C/c4ccc(F)cc4)CC2)CC3)no1 (stereo not given)	-0.0386% [at 46 µM] (inactive)	–
CCc1cc(Cc2cc(CC)c(N)c(CC)c2)cc(CC)c1N	0.0006% (inactive)	–
O=c1[nH]cnc2nc[nH]c12	-0.0731% [at 46 µM] (inactive)	–
CSc1cnc(C)cn1	-0.0201% [at 203 µM] (inactive)	–
Oc1ccc2c(c1)-c1ccccc1C2	0.113% (inactive)	–
Oc1cccc2cc3cccc(O)c3c(O)c12	-0.0079% (inactive)	–
Clc1ccccc1C(c1ccccc1)(c1ccccc1)n1ccnc1	–	inactive
CC(C)(C)CC(C)(C)c1ccc(OCCOCC[N+](C)(C)Cc2ccccc2)cc1	–	inactive
NC(=O)N1C(=O)C(C(=O)c2cc(Cl)cs2)c2cc(F)c(Cl)cc21 (stereo not given)	-0.0674% (inactive)	–
O=c1cc(-c2ccc(O)cc2)oc2cc(O)cc(O)c12	–	inactive
NC(=NCCCCCCN=C(N)/N=C(\N)Nc1ccc(Cl)cc1)/N=C(\N)Nc1ccc(Cl)cc1	–	inactive
C/C=C1/C(=O)C[C@H]2[C@@H]3CCC4=CC(=O)CC[C@]4(C)[C@H]3CC[C@]12C	-0.0169% (inactive)	–
O=C(Oc1ccccc1)c1ccccc1C(=O)Oc1ccccc1	0.0475% (inactive)	–
Cc1cc(C2CCCCC2)n(O)c(=O)c1	0.005% [at 18.6 µM] (inactive)	–
CC/C(=C(\c1ccc(O)cc1)c1ccc(OCCN(C)C)cc1)c1ccccc1	-0.0147% [at 95.7 µM] (inactive)	–
OC1(c2ccc(Cl)c(C(F)(F)F)c2)CCN(CCCC(c2ccc(F)cc2)c2ccc(F)cc2)CC1	-0.0456% [at 46 µM] (inactive)	–
O=C(O)c1ccc(Cl)c(Cl)c1	0.0465% (inactive)	–
CCCCCCCCNC(C)C(O)c1ccc(SC(C)C)cc1 (stereo not given)	-0.022% [at 46 µM] (inactive)	–

From PubChem BioAssay (Tox21)
